The values below come from PubChem BioAssay.

Assay [1] can be described thus: optical density shifts of acrAB sulA E. coli – strain DRC41, OD650, 48 h, E. coli filamentation inducer project, primary screen (AID 1152).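 Note: E. coli MC1000 strain DRC41 lacking acrAB efflux pump and sulA.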 The conditions noted are these: higher = more signal, called active from +8 up or from −8 down.
Assay [2] can be described thus: probe aLefty1 binding on compound microarray – biochemical, small-molecule microarray, 635/667 nm fluorescence, primary screen (AID 1153).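 Note: score merges spot fluorescence with signal-to-noise ratio from the scanned slide images.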 The conditions noted are these: higher = more signal.
Assay [3] is described as follows: plasmodial surface anion channel blockers, osmotic lysis – cell-based, P. falciparum Indochina, OD700, 1 h, primary screen (AID 1154). Conditions: P. falciparum Indochina infected RBC osmotic lysis, higher = more signal, called active from +8 up or from −8 down.
Assay [4] is described as follows: plasmodial surface anion channel blockers, osmotic lysis – cell-based, P. falciparum Indochina, OD700, 2 h, primary screen (AID 1155).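 Note: lysis reports solute entry through the parasite surface anion channel PSAC.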 The conditions noted are these: P. falciparum Indochina infected erythrocytes, higher = more signal, called active from +8 up or from −8 down.
Assay [5] in a line: changes in parasitized red cell lysis, either direction – P. falciparum Indochina, OD700, 3 h, PSAC antagonist project, primary screen (AID 1156). Conditions: P. falciparum-infected erythrocytes, osmotic lysis, higher = more signal, called active from +8 up or from −8 down.
A short description of assay [6]: plasmodial surface anion channel blockers, osmotic lysis – cell-based, P. falciparum Indochina, OD700, 18 h, primary screen (AID 1157). The conditions noted are these: P. falciparum Indochina infected erythrocytes, osmotic lysis OD700, 18 h; higher = more signal, called active from +8 up or from −8 down.
Assay [7] in a line: S6 kinase pathway phospho-S6 level changes – cell-based, A549, cytoblot, luminescence, serum-stimulated, primary screen (AID 1158).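 Note: serum-stimulated A549 lung adenocarcinoma cells; signal is phosphorylated S6 detected by cytoblot immunostaining with HRP secondary.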 Conditions: 5 h, higher = more signal.
For assay [8], the target named is NADPH oxidase 2 (Homo sapiens) (UniProt P04839). Description: compounds shifting NOX2 Amplex Red fluorescence – cell-based, HEK293-NOX2, PMA-stimulated, NOX inhibitor project, primary screen (AID 1159). Note: test concentration not given here. Conditions: 45 min, higher = more signal, called active from +8 up or from −8 down.
In assay [9] the target is NADPH oxidase 4 (Homo sapiens) (UniProt Q9NPH5). Description: compounds shifting NOX4 Amplex Red fluorescence – cell-based, HEK293-NOX4, tetracycline-induced, NOX inhibitor project, primary screen (AID 1160). Conditions: HEK293-NOX4, Amplex Red H2O2 fluorescence, 45 min; higher = more signal, called active from +8 up or from −8 down.
For assay [10], the target named is NADPH oxidase 5 (Homo sapiens) (UniProt Q96PH1). Description: compounds shifting NOX5 Amplex Red fluorescence – cell-based, HEK293-NOX5, NOX inhibitor project, primary screen (AID 1161). The conditions noted are these: HEK293-NOX5, ionomycin, 45 min, higher = more signal.
The nature of assay [11]: compound effects on lung adenocarcinoma cell viability – A549, calcein-AM fluorescence, 48 h, basal, profiling panel (AID 1162). Note: test concentration not given here. The conditions noted are these: higher = more signal.
Assay [12] in a line: compound effects on differentiated 3T3-L1 adipocyte viability – cell-based, 3T3-L1 adipocytes, calcein-AM fluorescence, 48 h, basal, profiling panel (AID 1163). Note: test concentration not given here. The conditions noted are these: 3T3-L1 adipocytes viability, higher = more signal.
Assay [13] can be described thus: compound effects on hepatocellular carcinoma cell viability – HepG2, calcein-AM fluorescence, 48 h, basal, profiling panel (AID 1164). Note: test concentration not given here. Conditions: higher = more signal.
A short description of assay [14]: compound effects on multiple myeloma cell viability – MM1S, calcein-AM fluorescence, 48 h, basal, profiling panel (AID 1165). Note: test concentration not given here. Conditions: higher = more signal.
A short description of assay [15]: calcein-AM signal in unstimulated myeloma cells – cell-based, calcein-AM fluorescence, 48 h, PK04 Diversity Set, profiling panel (AID 1166).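 Note: cells grown under basal conditions without added stimulus; test concentration not given here.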 The conditions noted are these: RPMI8226 myeloma viability, higher = more signal.
Assay [16] can be described thus: JC-1 mitochondrial signal, unstimulated HepG2 cells – cell-based, JC-1 fluorescence, 24 h, 100 nL compound, profiling panel (AID 1167). Note: test concentration not given here. Conditions: HepG2 mitochondrial potential, higher = more signal.
A short description of assay [17]: JC-1 mitochondrial signal, unstimulated adipocytes – cell-based, JC-1 fluorescence, 3T3-L1 adipocytes, 24 h, 100 nL compound, profiling panel (AID 1168). Note: test concentration not given here. The conditions noted are these: JC-1 mitochondrial fluorescence, higher = more signal, called active from +8 up or from −8 down.
A short description of assay [18]: JC-1 mitochondrial signal, unstimulated myeloma cells – cell-based, JC-1 fluorescence, RPMI8226, 24 h, 100 nL compound, profiling panel (AID 1169). Note: test concentration not given here. The conditions noted are these: JC-1 mitochondrial potential fluorescence, higher = more signal.
Assay [19] can be described thus: JC-1 mitochondrial signal, unstimulated MM1S myeloma – cell-based, JC-1 fluorescence, 24 h, 100 nL compound, profiling panel (AID 1170). Note: test concentration not given here. Conditions: MM1S mitochondrial potential, higher = more signal.
Assay [20] in a line: resazurin metabolic signal in A549 cells – cell-based, resazurin fluorescence, 24 h, PK04 Diversity Set, profiling panel (AID 1171). Note: test concentration not given here. Conditions: A549 viability, higher = more signal, called active from +8 up or from −8 down.

The structures appear in SMILES notation. Active and inactive are the calls of the source.

Sequence of NADPH oxidase 2 (Homo sapiens) (P04839 whole entry, looked up): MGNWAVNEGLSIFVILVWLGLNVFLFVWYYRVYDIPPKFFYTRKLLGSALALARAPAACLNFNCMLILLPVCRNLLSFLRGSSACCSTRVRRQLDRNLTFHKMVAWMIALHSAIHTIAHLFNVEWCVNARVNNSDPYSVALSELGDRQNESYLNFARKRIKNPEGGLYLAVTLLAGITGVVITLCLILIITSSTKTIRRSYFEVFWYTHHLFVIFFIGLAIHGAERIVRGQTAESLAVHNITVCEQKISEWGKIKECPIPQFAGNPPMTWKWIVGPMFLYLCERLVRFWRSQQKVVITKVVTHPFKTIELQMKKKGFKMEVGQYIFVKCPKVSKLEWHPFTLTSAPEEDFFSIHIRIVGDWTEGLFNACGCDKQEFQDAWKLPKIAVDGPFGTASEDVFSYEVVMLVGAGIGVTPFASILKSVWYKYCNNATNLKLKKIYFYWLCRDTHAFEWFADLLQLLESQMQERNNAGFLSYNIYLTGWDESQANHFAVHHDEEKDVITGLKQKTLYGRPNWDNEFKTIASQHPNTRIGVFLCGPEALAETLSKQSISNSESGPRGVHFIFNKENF
Sequence of NADPH oxidase 5 (Homo sapiens) (Q96PH1 whole entry, looked up): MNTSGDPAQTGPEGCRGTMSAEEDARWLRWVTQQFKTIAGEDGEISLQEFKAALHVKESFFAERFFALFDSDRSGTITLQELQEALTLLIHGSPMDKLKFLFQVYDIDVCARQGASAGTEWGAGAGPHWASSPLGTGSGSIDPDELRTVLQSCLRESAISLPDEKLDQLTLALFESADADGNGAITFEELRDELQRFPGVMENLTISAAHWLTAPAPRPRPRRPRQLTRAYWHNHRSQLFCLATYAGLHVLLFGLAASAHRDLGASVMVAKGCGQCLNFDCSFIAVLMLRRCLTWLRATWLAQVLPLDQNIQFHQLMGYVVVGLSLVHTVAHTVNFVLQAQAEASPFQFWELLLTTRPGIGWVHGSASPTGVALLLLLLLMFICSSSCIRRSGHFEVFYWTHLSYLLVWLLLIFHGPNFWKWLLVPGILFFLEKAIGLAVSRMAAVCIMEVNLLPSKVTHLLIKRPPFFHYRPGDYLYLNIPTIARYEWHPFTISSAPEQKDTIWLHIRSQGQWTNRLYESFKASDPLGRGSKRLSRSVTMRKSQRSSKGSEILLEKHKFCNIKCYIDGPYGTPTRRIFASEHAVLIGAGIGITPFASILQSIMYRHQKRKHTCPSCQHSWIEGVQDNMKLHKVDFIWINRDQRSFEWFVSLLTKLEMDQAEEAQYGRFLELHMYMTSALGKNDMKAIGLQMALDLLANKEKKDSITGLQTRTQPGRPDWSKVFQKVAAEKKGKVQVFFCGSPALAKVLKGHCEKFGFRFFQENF
Sequence of NADPH oxidase 4 (Homo sapiens) (Q9NPH5 whole entry, looked up): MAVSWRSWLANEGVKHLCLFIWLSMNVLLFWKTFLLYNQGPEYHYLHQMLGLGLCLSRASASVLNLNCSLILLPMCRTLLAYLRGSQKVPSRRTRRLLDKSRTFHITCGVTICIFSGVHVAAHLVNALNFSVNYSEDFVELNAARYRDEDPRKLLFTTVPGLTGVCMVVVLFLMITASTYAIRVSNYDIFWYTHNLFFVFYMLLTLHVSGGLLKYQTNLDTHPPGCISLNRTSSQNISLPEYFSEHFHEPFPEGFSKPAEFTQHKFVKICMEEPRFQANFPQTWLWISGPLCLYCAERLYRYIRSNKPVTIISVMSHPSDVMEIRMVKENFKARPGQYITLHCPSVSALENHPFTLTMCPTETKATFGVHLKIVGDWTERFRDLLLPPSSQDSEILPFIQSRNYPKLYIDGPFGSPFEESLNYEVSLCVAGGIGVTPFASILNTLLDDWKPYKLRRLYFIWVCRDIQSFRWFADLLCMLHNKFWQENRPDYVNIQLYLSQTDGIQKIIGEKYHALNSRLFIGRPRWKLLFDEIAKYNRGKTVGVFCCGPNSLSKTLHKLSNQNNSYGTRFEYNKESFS

`CC(C)C[C@@H]1NC(=O)[C@H](C(C)C)NC(=O)[C@@]23C(=O)N[C@@H](Cc4ccccc4)C2[C@H](C)[C@@]2(C)O[C@H]2C3/C=C/CC/C=C/CNC1=O` (stereo not given in full): the z-score was -0.62 (inactive) in assay [1]; 4.9 (inactive) in assay [3]; 0.538 (inactive) in [4]; 0.841 (inactive) in [5]; 0.771 (inactive) in [6]; 0.116 in assay [7]. The z-score in assay [8] was -0.159 (inactive); in [9], 0.338 (inactive); in [10], -0.477; in assay [11] it was -0.642; in [12] it was 1.39; in assay [13] it was -0.504. Moreover, the z-score is -0.359 in [14]; -0.789 in assay [15]; -0.0491 in [16]; -0.321 (inactive) in assay [17]; 0.0651 in assay [18]; 1.72 in assay [19]. In addition, the z-score in assay [20] is 0.612 (inactive). Further, the composite z-score in assay [2] was found to be 0.131.

As for `[N-]=[N+]=NCc1ccccc1C[C@]1(C(=O)N2CCCCC2)N=C(c2ccc(OCCCO)cc2)O[C@H]1c1ccccc1N=[N+]=[N-]`, the z-score was -0.365 (inactive) in [1]; 30.8 (active) in assay [3]; 26.5 (active) in assay [4]; 3.55 (inactive) in [5]; 6.26 (inactive) in assay [6]; 1.9 in [7]. The z-score in [8] is -2.45 (inactive); in assay [9] it was 0.306 (inactive); in assay [10], -2.97; in assay [11] it was -1.27; in [12], 1.03; in [13], -0.454. Also, the z-score in assay [14] was -2.18; in [15], -3.48; in [16], 0.345; in [17], -0.187 (inactive); in [18] it was -1.16; in [19], -1.07. In addition, the z-score in [20] is -0.6 (inactive). Besides, the composite z-score in [2] is 0.286.

As for `COC(=O)[C@@]1(Cc2ccc(OC)cc2)[C@H]2c3cc(C(=O)N(C)C)n(Cc4ccccn4)c3C[C@H]2CN1C(=O)c1ccccc1`, the z-score in assay [1] is -1.76 (inactive); in assay [3] it was 1.63 (inactive); in assay [4], 0.463 (inactive); in assay [5] it was 1.01 (inactive); in [6], 0.863 (inactive); in [7] it was 0.704. The z-score is 0.188 (inactive) in [8]; -1.32 (inactive) in [9]; -2.73 in assay [10]; -0.865 in [11]; 0.626 in [12]; -0.319 in assay [13]. Also, the z-score in [14] was -0.684; in assay [15], -1.31; in [16] it was 2.05; in [17] it was -1.46 (inactive); in assay [18] it was 0.155; in assay [19], 0.016. Besides, the z-score in assay [20] was -0.793 (inactive). Moreover, the composite z-score in assay [2] worked out at 0.771.

Turning to `COCCOC(=O)N1C(=O)[C@@]2(c3ccccc31)[C@H](c1ccc(O)cc1)N1[C@H](c3ccccc3)[C@H](c3ccccc3)OC(=O)[C@H]1[C@@H]2C(=O)Nc1nc2ccccc2s1`, the z-score in assay [1] is 0.894 (inactive); in [3] it was 1.31 (inactive); in assay [4], 1.1 (inactive); in [5], 0.109 (inactive); in assay [6], 1.41 (inactive); in [7] it was 0.172. The z-score in [8] was 1.41 (inactive); in assay [9], 0.449 (inactive); in [10] it was 1.41; in assay [11], 0.982; in [12], 0.267; in [13] it was 0.818. Besides, the z-score in assay [14] was -1.49; in assay [15], -2.22; in assay [16], -3.87; in assay [17], -1.17 (inactive); in [18] it was -0.883; in assay [19] it was -1.21. Moreover, the z-score in assay [20] is 0.185 (inactive). In [2], this compound registered a composite z-score of 0.541.
